BAZ2B inh = blocks human BAZ2B. Q9UIF8. 4.4% of 360,000 active. AlphaScreen BAZ2B-H3K14Ac peptide displacement. Potency, µM (top dose mostly 114 µM), hits mostly inhibitors; note: nearly all actives have a fitted effect of over 60% in size
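Compounds, titrated to a top concentration of 110 uM, were incubated 30 min at room temperature with preformed BAZ2B/acetyl-K14 H3 peptide complex (50 nM each). Proximity signal was measured by AlphaScreen after 20 min with beads.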
JMJD2A Tudor inh = blocks the human JMJD2A Tudor domain | O75164 | Potency, µM (highest dose often 114 µM), most hits filed as inhibitors | AID 504339 | 4.4% of 390,000 active | AlphaScreen JMJD2A-Tudor / H3K4me3 peptide binding; note: nearly all actives have a fitted effect of over 50% in size
VDR inhibitor = blocks the human vitamin D receptor; VDR-SRC2-3 peptide fluorescence polarization, 2 h; Potency, µM, most hits filed as inhibitors; 0.93% of 400,000 active; AID 504847
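Fluorescence polarization assay measuring small-molecule disruption of VDR binding to the coregulator peptide SRC2-3. Compounds were pin-transferred (23 nl) into the reagent mix and incubated 2 h at room temperature before reading.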
PLK1 PBD inh = blocks phosphopeptide binding to human PLK1 polo-box domain; Plk1 PBD binding of FITC phosphopeptide, fluorescence polarization; Potency, µM, actives largely listed as inhibitors; 2.8% of 360,000 active; note: series mostly up to about 57 µM; nearly all actives have a fitted effect of over 65% in size
Target sequence (P53350 whole entry, looked up, the tested form may be a part): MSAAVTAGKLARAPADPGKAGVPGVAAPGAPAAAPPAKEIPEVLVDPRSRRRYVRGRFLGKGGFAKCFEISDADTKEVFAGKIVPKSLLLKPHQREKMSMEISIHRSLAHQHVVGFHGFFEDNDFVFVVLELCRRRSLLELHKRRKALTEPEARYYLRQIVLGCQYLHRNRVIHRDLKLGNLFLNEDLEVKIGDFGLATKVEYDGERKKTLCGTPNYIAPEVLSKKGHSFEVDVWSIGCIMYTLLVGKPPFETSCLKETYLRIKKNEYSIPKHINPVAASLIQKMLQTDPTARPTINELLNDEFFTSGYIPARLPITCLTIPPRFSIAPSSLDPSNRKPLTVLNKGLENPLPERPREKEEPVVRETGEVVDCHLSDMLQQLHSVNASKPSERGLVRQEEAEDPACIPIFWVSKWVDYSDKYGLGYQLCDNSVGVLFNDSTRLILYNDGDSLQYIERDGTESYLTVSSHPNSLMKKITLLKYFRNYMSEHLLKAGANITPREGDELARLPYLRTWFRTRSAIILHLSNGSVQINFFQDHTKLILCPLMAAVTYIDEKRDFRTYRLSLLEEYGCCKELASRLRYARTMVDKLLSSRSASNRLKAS
HP1b binding inh = HP1-beta chromodomain-methylated histone interaction inhibition; P83916; AlphaScreen HP1-beta / biotin-H3K9me3 peptide binding; Potency, µM (series often up to 114 µM), actives largely listed as inhibitors; 0.56% of 390,000 active; AID 540317; note: nearly all actives have a fitted effect of over 70% in size
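HP1-beta protein (50 nM final) preincubated 30 min at room temperature with biotinylated H3(1-18)K9me3 peptide (50 nM) in PBS pH 7.4, 0.01% Tween-20, then compound added for 30 min. AlphaScreen streptavidin donor/nickel chelate acceptor beads (10 ug/mL final), 30 min dark, luminescence read.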
L3MBTL1 block = L3MBTL1 (human) inhibition; Q9Y468; AlphaScreen L3MBTL1–H3K9me1 peptide binding; Potency, µM (doses to about 57.1 µM), hits mostly inhibitors; 0.66% of 230,000 active; AID 485360; note: nearly all actives have a fitted effect of over 60% in size
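Displacement of a biotinylated histone H3(1-15) peptide monomethylated at Lys9 (75 nM) from L3MBTL1 (50 nM) was measured by AlphaScreen after a 30 min room-temperature compound incubation; cefsulodin titration served as intraplate control.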
Large screens that a line does not name were inactive; ! = not confirmed by another sample. Compounds with a hit are over-represented: about 6.9% of the library has one in this group of screens. Calls come from the whole dose curve; as a rule, active = well fitted curve in the direction sought with a large enough effect; inconclusive = small, poorly fitted or top-dose-only effect, or another doubt; inactive = no such curve, though single readings can be large; an effect the other way counts as inactive or inconclusive.

CCN(CC)CCSc1nnc2c3cc(F)ccc3n(CC)c2n1	BAZ2B inh inconclusive (no result: PLK1 PBD inh, L3MBTL1 block)
CCOC(=O)c1ccc(-n2c(N)c(C(=O)NCc3ccco3)sc2=S)cc1	BAZ2B inh 40µM, JMJD2A Tudor inh 25µM, VDR inhibitor inconclusive, PLK1 PBD inh 24µM, HP1b binding inh 16µM
Cc1ccoc1C(=O)NCCNc1ccc(Cl)cc1[N+](=O)[O-]	BAZ2B inh 45µM, JMJD2A Tudor inh inconclusive, HP1b binding inh inconclusive
COCCCNC(=O)C[C@H]1C[C@H](C(=O)N2CCCCC2)[C@@]2(CCc3ccccc3)c3[nH]c4cc(-c5ccco5)ccc4c3CCN2C1=O	JMJD2A Tudor inh 44.7µM, HP1b binding inh inconclusive (no result: BAZ2B inh)
CCOC(=O)C1CCC(=O)N1Cc1c[nH]c2ccccc12 (stereo unspecified)	none (no result: BAZ2B inh, JMJD2A Tudor inh, VDR inhibitor, HP1b binding inh, L3MBTL1 block)
Cc1ccc(S(=O)(=O)CS(=O)(=O)c2ccc(C)cc2)cc1	none (no result: BAZ2B inh, L3MBTL1 block)
C/C(=N/NS(=O)(=O)c1ccc(Cl)cc1)c1cccc(NC(=O)c2ccc(Cl)cc2Cl)c1	BAZ2B inh inconclusive, PLK1 PBD inh 19µM
c1ccc(CSc2ccc(-c3ccccn3)nn2)cc1	BAZ2B inh 6.3µM, JMJD2A Tudor inh 7.9µM (no result: L3MBTL1 block)
O=C(CCC(=O)N1CCN(c2cccc(Cl)c2)CC1)N1CCN(c2ccccc2)CC1	none
Nc1[nH]n(-c2ccccc2)c(=O)c1N=Nc1ccc2c(c1)OCO2	BAZ2B inh 4µM, JMJD2A Tudor inh 10µM, VDR inhibitor inconclusive, HP1b binding inh inconclusive (no result: L3MBTL1 block)
CCNc1ncc2nc(-c3ccc(Cl)cc3)c(=O)n(CCC#N)c2n1	none (no result: BAZ2B inh, JMJD2A Tudor inh, PLK1 PBD inh, HP1b binding inh, L3MBTL1 block)
CNC(C)C(=O)NC(C(=O)N1CCCC1C(=O)NNc1ccccc1)C(C)C (stereo unspecified)	BAZ2B inh inconclusive, JMJD2A Tudor inh inconclusive
N#Cc1nc(-c2cccs2)oc1N1CCN(Cc2ccccc2)CC1	BAZ2B inh 25µM, JMJD2A Tudor inh inconclusive, HP1b binding inh inconclusive (no result: L3MBTL1 block)
Clc1cccc(-c2ccc(C3Nc4cccc5cccc(c45)N3)o2)c1	JMJD2A Tudor inh 39.8µM, HP1b binding inh inconclusive (no result: BAZ2B inh, PLK1 PBD inh)
CCN(CC)c1ccc(NC(=O)/C=C/c2cc(Br)ccc2OC)cc1	BAZ2B inh 8.9µM, JMJD2A Tudor inh 4µM, HP1b binding inh inconclusive, L3MBTL1 block inconclusive
CCOC(=O)Cc1csc(NC(=O)Cn2cnc3c2c(=O)n(C)c(=O)n3C)n1	VDR inhibitor inconclusive, PLK1 PBD inh 12µM
COc1cc(/C=C2\SC(=Nc3ccccc3)NC2=O)cc(Cl)c1O	JMJD2A Tudor inh inconclusive (no result: L3MBTL1 block)
CCCCCCCc1c(O)nc(SCC(=O)O)[nH]c1=O	none
CCOC(=O)Cc1csc(NC(=O)CC)n1	none (no result: BAZ2B inh)
Cn1cccc1/C=N/n1c(-c2ccco2)n[nH]c1=S	BAZ2B inh inconclusive, JMJD2A Tudor inh 20µM, L3MBTL1 block inconclusive
COc1ccc(OCC(=O)N2CCc3c([nH]c4ccccc34)C2c2ccccn2)cc1 (stereo unspecified)	BAZ2B inh inconclusive, JMJD2A Tudor inh 56µM
O=C(O)c1cccc(-n2cccc2/C=C2/NC(=O)N(c3ccc(Cl)cc3)C2=O)c1	BAZ2B inh 1.8µM, JMJD2A Tudor inh 0.79µM, PLK1 PBD inh 4.7µM, HP1b binding inh 1.1µM, L3MBTL1 block 0.79µM
COc1ccc(S(=O)(=O)N(c2onc(C)c2Cl)S(=O)(=O)c2ccc(OC)c(OC)c2)cc1OC	BAZ2B inh 79.4µM, JMJD2A Tudor inh 25.1µM
Cc1ccc(CN2C(=O)C(=O)c3cc(C)ccc32)cc1	JMJD2A Tudor inh inconclusive, VDR inhibitor inconclusive (no result: BAZ2B inh)
COc1cc(F)c(S(=O)(=O)N2CCN(S(=O)(=O)c3ccco3)CC2)c(F)c1	none (no result: BAZ2B inh, VDR inhibitor, PLK1 PBD inh, HP1b binding inh, L3MBTL1 block)
C=CCOc1ccccc1/C=c1\sc2nc(=O)c(C)nn2c1=O	BAZ2B inh inconclusive, JMJD2A Tudor inh inconclusive, VDR inhibitor 71µM, PLK1 PBD inh inconclusive, L3MBTL1 block inconclusive
O=C(NNC(=S)Nc1ccc(C(=O)O)c(O)c1)c1ccncc1	JMJD2A Tudor inh inconclusive, VDR inhibitor inconclusive, PLK1 PBD inh 27µM (no result: BAZ2B inh, L3MBTL1 block)
COc1ccc2cc(C(=O)CS(=O)(=O)c3ccccc3)c(=O)oc2c1	none (no result: L3MBTL1 block)
CCOc1ccc(C(=O)N2CCC(c3ccncc3)CC2)cc1	none (no result: PLK1 PBD inh, L3MBTL1 block)
C[N+](C)(C)CCC(=O)N1C/C(=C/c2ccccc2)C(=O)/C(=C\c2ccccc2)C1	VDR inhibitor 79µM (no result: BAZ2B inh, L3MBTL1 block)
N#CCSc1nc2c(cc1C#N)CCCC2	none
Cc1cccc(CSc2nnc(-c3ccccn3)n2N)c1	BAZ2B inh 35µM, JMJD2A Tudor inh 50µM
O=C(O)c1ccc(COc2ccccc2/C=C2/NC(=O)N(c3cccc(Cl)c3)C2=O)cc1	BAZ2B inh 79µM, JMJD2A Tudor inh inconclusive, HP1b binding inh inconclusive
Cc1sc(NC(=O)c2cccs2)c(C(N)=O)c1C	PLK1 PBD inh 21µM, HP1b binding inh inconclusive
CSCCC(c1nnnn1C1CCCC1)N1CCN(C/C=C/c2ccccc2)CC1 (stereo unspecified)	none (no result: BAZ2B inh, JMJD2A Tudor inh, VDR inhibitor, HP1b binding inh, L3MBTL1 block)
Cc1cc(C)n(CC(O)Cn2c3ccccc3c3ccccc32)c(=O)n1 (stereo unspecified)	none
N#CC1=C(N)Oc2c(oc(CO)cc2=O)C1c1cccs1 (stereo unspecified)	JMJD2A Tudor inh 28µM
Cc1ccc(C(=O)c2oc3ccccc3c2NC(=O)Cc2ccccc2)cc1	none (no result: PLK1 PBD inh, L3MBTL1 block)
COc1ccc(NCc2nnc(SCc3ccc(Cl)cc3)n2-c2ccccc2)cc1	BAZ2B inh 22µM, JMJD2A Tudor inh 45µM, HP1b binding inh inconclusive, L3MBTL1 block inconclusive
CO/N=C(/C(=O)N[C@@H]1C(=O)N2C(C(=O)O)=CCS[C@H]12)c1csc(N)n1	VDR inhibitor 35µM (no result: BAZ2B inh, JMJD2A Tudor inh, PLK1 PBD inh, HP1b binding inh, L3MBTL1 block)

Assay outcomes as filed in PubChem.
